Assays:
Test in all cases: PBM; 200 nM protein, PBS
Settings in all cases: dsDNA, one strand shown
HESX1 [1] = molecular target: HESX1 (Homo sapiens, UniProt Q9UBX0 95-180, R165K)
HOXB4 [2] = molecular target: HOXB4 (Homo sapiens, UniProt P17483 148-234)
SHOX [3] = molecular target: SHOX (Homo sapiens, UniProt O15266 103-189)
HESX1 [4] = molecular target: HESX1 (Homo sapiens, UniProt Q9UBX0 95-180)
HOXA4 = HOXA4 (Homo sapiens, UniProt Q00056 201-287, R217L)
HOXB4 [5] = molecular target: HOXB4 (Homo sapiens, UniProt P17483 148-234, V174I)
Chain of HOXB4 (Homo sapiens, UniProt P17483 148-234, V174I) (P17483 148-234 V174I): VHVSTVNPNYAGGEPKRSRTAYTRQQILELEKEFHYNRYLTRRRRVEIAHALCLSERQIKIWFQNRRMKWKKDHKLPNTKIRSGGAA

MSX2 [6] = molecular target: MSX2 (Homo sapiens, UniProt P35548 130-214, R199I)
Chain of MSX2 (Homo sapiens, UniProt P35548 130-214, R199I) (P35548 130-214 R199I): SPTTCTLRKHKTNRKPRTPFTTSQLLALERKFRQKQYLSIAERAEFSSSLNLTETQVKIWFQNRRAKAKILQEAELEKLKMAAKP

ALX3 [7] = molecular target: ALX3 (Homo sapiens, UniProt O95076 139-225, N203Q)
Chain of ALX3 (Homo sapiens, UniProt O95076 139-225, N203Q) (O95076 139-225 N203Q): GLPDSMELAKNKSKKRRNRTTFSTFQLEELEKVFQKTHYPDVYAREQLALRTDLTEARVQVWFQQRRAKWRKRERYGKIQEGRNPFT

SHOX [8] = molecular target: SHOX (Homo sapiens, UniProt O15266 103-189, R173C)
Chain of SHOX (Homo sapiens, UniProt O15266 103-189, R173C) (O15266 103-189 R173C): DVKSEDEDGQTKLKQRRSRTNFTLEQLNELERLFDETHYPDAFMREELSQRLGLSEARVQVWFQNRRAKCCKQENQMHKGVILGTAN

ALX3 [9] = molecular target: ALX3 (Homo sapiens, UniProt O95076 139-225)
Chain of ALX3 (Homo sapiens, UniProt O95076 139-225) (O95076 139-225): as the sequence (O95076 139-225 N203Q) above, with Q65N counted along it

PROP1 [10] = molecular target: PROP1 (Homo sapiens, UniProt O75360 56-141)
Chain of PROP1 (Homo sapiens, UniProt O75360 56-141) (O75360 56-141): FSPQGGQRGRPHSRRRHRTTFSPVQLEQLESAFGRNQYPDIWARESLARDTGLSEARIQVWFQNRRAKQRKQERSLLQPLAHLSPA

HESX1 [11] = molecular target: HESX1 (Homo sapiens, UniProt Q9UBX0 95-180, R109Q)
Chain of HESX1 (Homo sapiens, UniProt Q9UBX0 95-180, R109Q) (Q9UBX0 95-180 R109Q): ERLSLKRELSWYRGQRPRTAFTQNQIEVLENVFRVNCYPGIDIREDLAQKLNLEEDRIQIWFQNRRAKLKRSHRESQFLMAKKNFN

PROP1 [12] = molecular target: PROP1 (Homo sapiens, UniProt O75360 56-141, R99H)
Chain of PROP1 (Homo sapiens, UniProt O75360 56-141, R99H) (O75360 56-141 R99H): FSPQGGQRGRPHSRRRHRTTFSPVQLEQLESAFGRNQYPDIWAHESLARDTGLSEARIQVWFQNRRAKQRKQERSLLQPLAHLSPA

ALX3 [13] = molecular target: ALX3 (Homo sapiens, UniProt O95076 139-225, L168Q)
Chain of ALX3 (Homo sapiens, UniProt O95076 139-225, L168Q) (O95076 139-225 L168Q): as the sequence (O95076 139-225 N203Q) above, with L30Q, Q65N counted along it

HESX1 [14] = molecular target: HESX1 (Homo sapiens, UniProt Q9UBX0 95-180, P111T)
Chain of HESX1 (Homo sapiens, UniProt Q9UBX0 95-180, P111T) (Q9UBX0 95-180 P111T): as the sequence (Q9UBX0 95-180 R109Q) above, with Q15R, P17T counted along it

ALX3 [15] = molecular target: ALX3 (Homo sapiens, UniProt O95076 139-225, L168V)
Chain of ALX3 (Homo sapiens, UniProt O95076 139-225, L168V) (O95076 139-225 L168V): as the sequence (O95076 139-225 N203Q) above, with L30V, Q65N counted along it

PROP1 [16] = molecular target: PROP1 (Homo sapiens, UniProt O75360 56-141, F88S)
Chain of PROP1 (Homo sapiens, UniProt O75360 56-141, F88S) (O75360 56-141 F88S): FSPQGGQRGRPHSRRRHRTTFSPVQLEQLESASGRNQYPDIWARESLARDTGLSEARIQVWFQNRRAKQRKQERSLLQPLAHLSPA

MSX2 [17] = molecular target: MSX2 (Homo sapiens, UniProt P35548 130-214, F161Y)
Chain of MSX2 (Homo sapiens, UniProt P35548 130-214, F161Y) (P35548 130-214 F161Y): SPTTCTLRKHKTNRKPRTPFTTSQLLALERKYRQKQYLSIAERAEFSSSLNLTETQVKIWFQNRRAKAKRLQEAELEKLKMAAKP

HESX1 [18] = molecular target: HESX1 (Homo sapiens, UniProt Q9UBX0 95-180, F115L)
Chain of HESX1 (Homo sapiens, UniProt Q9UBX0 95-180, F115L) (Q9UBX0 95-180 F115L): as the sequence (Q9UBX0 95-180 R109Q) above, with Q15R, F21L counted along it

ALX3 [19] = molecular target: ALX3 (Homo sapiens, UniProt O95076 139-225, N203S)
Chain of ALX3 (Homo sapiens, UniProt O95076 139-225, N203S) (O95076 139-225 N203S): as the sequence (O95076 139-225 N203Q) above, with Q65S counted along it

Chain of HESX1 (Homo sapiens, UniProt Q9UBX0 95-180) (Q9UBX0 95-180): as the sequence (Q9UBX0 95-180 R109Q) above, with Q15R counted along it
Chain of HOXB4 (Homo sapiens, UniProt P17483 148-234) (P17483 148-234): as the sequence (P17483 148-234 V174I) above, with I27V counted along it
Chain of SHOX (Homo sapiens, UniProt O15266 103-189) (O15266 103-189): as the sequence (O15266 103-189 R173C) above, with C71R counted along it
Chain of HESX1 (Homo sapiens, UniProt Q9UBX0 95-180, R165K) (Q9UBX0 95-180 R165K): as the sequence (Q9UBX0 95-180 R109Q) above, with Q15R, R71K counted along it
Chain of HOXA4 (Q00056 201-287 R217L): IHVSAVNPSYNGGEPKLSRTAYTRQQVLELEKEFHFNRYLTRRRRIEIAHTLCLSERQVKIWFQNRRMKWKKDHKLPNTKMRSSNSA

Sequence | binding signal (HESX1 [1]) | binding signal (HOXB4 [2]) | binding signal (SHOX [3]) | binding signal (HESX1 [4]) | binding signal (HOXA4) | binding signal (HOXB4 [5]) | binding signal (MSX2 [6]) | binding signal (ALX3 [7]) | binding signal (SHOX [8]) | binding signal (ALX3 [9]) | binding signal (PROP1 [10]) | binding signal (HESX1 [11]) | binding signal (PROP1 [12]) | binding signal (ALX3 [13]) | binding signal (HESX1 [14]) | binding signal (ALX3 [15]) | binding signal (PROP1 [16]) | binding signal (MSX2 [17]) | binding signal (HESX1 [18]) | binding signal (ALX3 [19])
GGTAATTA | 13.1 upbm affinity estimate (log intensity, higher = more binding, comparable within an allelic series) | 13.7 upbm affinity estimate (log intensity, higher = more binding, comparable within an allelic series) | 12.7 upbm affinity estimate (log intensity, higher = more binding, comparable within an allelic series) | 13.2 upbm affinity estimate (log intensity, higher = more binding, comparable within an allelic series) | 13.2 upbm affinity estimate (log intensity, higher = more binding, comparable within an allelic series) | 14.4 upbm affinity estimate (log intensity, higher = more binding, comparable within an allelic series) | 13.3 upbm affinity estimate (log intensity, higher = more binding, comparable within an allelic series) | 8.47 upbm affinity estimate (log intensity, higher = more binding, comparable within an allelic series) | 10 upbm affinity estimate (log intensity, higher = more binding, comparable within an allelic series) | 12.8 upbm affinity estimate (log intensity, higher = more binding, comparable within an allelic series) | 11.9 upbm affinity estimate (log intensity, higher = more binding, comparable within an allelic series) | 9.54 upbm affinity estimate (log intensity, higher = more binding, comparable within an allelic series) | 11.8 upbm affinity estimate (log intensity, higher = more binding, comparable within an allelic series) | 11 upbm affinity estimate (log intensity, higher = more binding, comparable within an allelic series) | 11.7 upbm affinity estimate (log intensity, higher = more binding, comparable within an allelic series) | 10.7 upbm affinity estimate (log intensity, higher = more binding, comparable within an allelic series) | 7.94 upbm affinity estimate (log intensity, higher = more binding, comparable within an allelic series) | 13.8 upbm affinity estimate (log intensity, higher = more binding, comparable within an allelic series) | 8.04 upbm affinity estimate (log intensity, higher = more binding, comparable within an allelic series) | 8.62 upbm affinity estimate (log intensity, higher = more binding, comparable within an allelic series)
GCAATTAA | 12.6 upbm affinity estimate (log intensity, higher = more binding, comparable within an allelic series) | 13.2 upbm affinity estimate (log intensity, higher = more binding, comparable within an allelic series) | 12.1 upbm affinity estimate (log intensity, higher = more binding, comparable within an allelic series) | 12.7 upbm affinity estimate (log intensity, higher = more binding, comparable within an allelic series) | 12.4 upbm affinity estimate (log intensity, higher = more binding, comparable within an allelic series) | 13.9 upbm affinity estimate (log intensity, higher = more binding, comparable within an allelic series) | 13.2 upbm affinity estimate (log intensity, higher = more binding, comparable within an allelic series) | 8.37 upbm affinity estimate (log intensity, higher = more binding, comparable within an allelic series) | 9.65 upbm affinity estimate (log intensity, higher = more binding, comparable within an allelic series) | 12.4 upbm affinity estimate (log intensity, higher = more binding, comparable within an allelic series) | 11.5 upbm affinity estimate (log intensity, higher = more binding, comparable within an allelic series) | 9.34 upbm affinity estimate (log intensity, higher = more binding, comparable within an allelic series) | 11.6 upbm affinity estimate (log intensity, higher = more binding, comparable within an allelic series) | 10.7 upbm affinity estimate (log intensity, higher = more binding, comparable within an allelic series) | 11.2 upbm affinity estimate (log intensity, higher = more binding, comparable within an allelic series) | 10.2 upbm affinity estimate (log intensity, higher = more binding, comparable within an allelic series) | 7.72 upbm affinity estimate (log intensity, higher = more binding, comparable within an allelic series) | 13.7 upbm affinity estimate (log intensity, higher = more binding, comparable within an allelic series) | 7.72 upbm affinity estimate (log intensity, higher = more binding, comparable within an allelic series) | 8.51 upbm affinity estimate (log intensity, higher = more binding, comparable within an allelic series)
TAATTATA | 12.8 upbm affinity estimate (log intensity, higher = more binding, comparable within an allelic series) | 13.5 upbm affinity estimate (log intensity, higher = more binding, comparable within an allelic series) | 12.3 upbm affinity estimate (log intensity, higher = more binding, comparable within an allelic series) | 12.9 upbm affinity estimate (log intensity, higher = more binding, comparable within an allelic series) | 12.7 upbm affinity estimate (log intensity, higher = more binding, comparable within an allelic series) | 14.3 upbm affinity estimate (log intensity, higher = more binding, comparable within an allelic series) | 13 upbm affinity estimate (log intensity, higher = more binding, comparable within an allelic series) | 8.6 upbm affinity estimate (log intensity, higher = more binding, comparable within an allelic series) | 9.85 upbm affinity estimate (log intensity, higher = more binding, comparable within an allelic series) | 12.8 upbm affinity estimate (log intensity, higher = more binding, comparable within an allelic series) | 11.7 upbm affinity estimate (log intensity, higher = more binding, comparable within an allelic series) | 9.16 upbm affinity estimate (log intensity, higher = more binding, comparable within an allelic series) | 11.7 upbm affinity estimate (log intensity, higher = more binding, comparable within an allelic series) | 10.9 upbm affinity estimate (log intensity, higher = more binding, comparable within an allelic series) | 11.5 upbm affinity estimate (log intensity, higher = more binding, comparable within an allelic series) | 10.6 upbm affinity estimate (log intensity, higher = more binding, comparable within an allelic series) | 8.03 upbm affinity estimate (log intensity, higher = more binding, comparable within an allelic series) | 13.6 upbm affinity estimate (log intensity, higher = more binding, comparable within an allelic series) | 8.06 upbm affinity estimate (log intensity, higher = more binding, comparable within an allelic series) | 8.74 upbm affinity estimate (log intensity, higher = more binding, comparable within an allelic series)
TTAATTAA | 13.7 upbm affinity estimate (log intensity, higher = more binding, comparable within an allelic series) | 13.5 upbm affinity estimate (log intensity, higher = more binding, comparable within an allelic series) | 13.3 upbm affinity estimate (log intensity, higher = more binding, comparable within an allelic series) | 13.6 upbm affinity estimate (log intensity, higher = more binding, comparable within an allelic series) | 13.2 upbm affinity estimate (log intensity, higher = more binding, comparable within an allelic series) | 14.2 upbm affinity estimate (log intensity, higher = more binding, comparable within an allelic series) | 13.1 upbm affinity estimate (log intensity, higher = more binding, comparable within an allelic series) | 8.75 upbm affinity estimate (log intensity, higher = more binding, comparable within an allelic series) | 11.2 upbm affinity estimate (log intensity, higher = more binding, comparable within an allelic series) | 13 upbm affinity estimate (log intensity, higher = more binding, comparable within an allelic series) | 12.3 upbm affinity estimate (log intensity, higher = more binding, comparable within an allelic series) | 11.2 upbm affinity estimate (log intensity, higher = more binding, comparable within an allelic series) | 12.4 upbm affinity estimate (log intensity, higher = more binding, comparable within an allelic series) | 11.7 upbm affinity estimate (log intensity, higher = more binding, comparable within an allelic series) | 12.6 upbm affinity estimate (log intensity, higher = more binding, comparable within an allelic series) | 11.6 upbm affinity estimate (log intensity, higher = more binding, comparable within an allelic series) | 8.42 upbm affinity estimate (log intensity, higher = more binding, comparable within an allelic series) | 13.5 upbm affinity estimate (log intensity, higher = more binding, comparable within an allelic series) | 8.85 upbm affinity estimate (log intensity, higher = more binding, comparable within an allelic series) | 8.98 upbm affinity estimate (log intensity, higher = more binding, comparable within an allelic series)
